{"source": "ChEMBL document CHEMBL4513141", "about": "“CO-ADD screening of NIH (USA) - Clinical Collection” (2021)", "note": "About 30 (0.1%) of roughly 23,000 compounds showed an effect of 50% or more. Many of the other results were omitted from the sample, so strong results are more common in it than they were. Entries with a potency or affinity are not part of this list.", "data": [{"test_system": "Pseudomonas aeruginosa", "conditions": "Concentration 20 uM; ASSAY_TEST Inhibition of Bacterial Growth; detection method Absorption (OD600); MEDIA CAMHB; plate type 384well; NBS; CORNING #3640; time 18 hr", "units": {"Inhibition": "%"}, "values": [{"smiles": "CCOC(=O)[C@H](CCc1ccccc1)N[C@@H](C)C(=O)N1Cc2ccccc2C[C@H]1C(=O)O.Cl", "note": "[QUINAPRIL HYDROCHLORIDE]", "Inhibition": 14.62}, {"smiles": "O=c1c(O[C@@H]2O[C@H](CO)[C@@H](O)[C@H](O)[C@H]2O)c(-c2ccc(O)c(O)c2)oc2cc(O)cc(O)c12", "note": "[ISOQUERCETIN]", "Inhibition": 60.53}, {"smiles": "Cc1cnc(NC(=O)C2=C(O)c3ccccc3S(=O)(=O)N2C)s1", "note": "[MELOXICAM]", "Inhibition": 4.04}, {"smiles": "CCOC(=O)[C@@H](CCc1ccccc1)N[C@@H](C)C(=O)N1CCC[C@H]1C(=O)O.O=C(O)/C=C\\C(=O)O", "Inhibition": 1.23}, {"smiles": "CCOC(=O)[C@H](CCc1ccccc1)N[C@@H](C)C(=O)N1[C@H](C(=O)O)C[C@@H]2CCC[C@@H]21", "Inhibition": 53.62}, {"smiles": "C[C@@H]1O[C@@H](OC[C@H]2O[C@@H](Oc3c(-c4ccc(O)c(O)c4)oc4cc(O)cc(O)c4c3=O)[C@H](O)[C@@H](O)[C@@H]2O)[C@H](O)[C@H](O)[C@H]1O", "note": "[RUTIN]", "Inhibition": 17.85}, {"smiles": "O=c1c(O[C@@H]2O[C@H](CO)[C@H](O)[C@H](O)[C@H]2O)c(-c2ccc(O)c(O)c2)oc2cc(O)cc(O)c12", "note": "[HYPEROSIDE]", "Inhibition": 12.67}, {"smiles": "CCOC(=O)OC(C)OC1=C(C(=O)Nc2ccccn2)N(C)S(=O)(=O)c2ccccc21", "note": "(stereo unspecified) [AMPIROXICAM]", "Inhibition": 53.02}, {"smiles": "N[C@@H]1CONC1=O", "note": "[CYCLOSERINE]", "Inhibition": 60.23}, {"smiles": "CN1C(C(=O)Nc2ccccn2)=C(O)c2ccccc2S1(=O)=O.O", "Inhibition": 7.03}, {"smiles": "Cl.Nc1c2c(nc3ccccc13)CCCC2", "note": "[TACRINE HYDROCHLORIDE]", "Inhibition": 19.73}]}]}
